The results in this text go back to the supplement of paper PMC6555819.

In the assay the test system is RARb homodimer (NR concentration 270 nM). As to the kind of experiment: PBM binding z-score (relative to random genomic background probes); higher = stronger binding; sequences stand for … in GC…GCGATTGACAGCGTAGAATGAAGG
An outline of the steps:
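Custom Agilent 4×180K protein-binding microarrays carried double-stranded probes, each with a 34-nt variable region. These regions held direct-repeat seeds, single-nucleotide variants, half-site ablations and random human genomic background sequences. Ligand-free nuclear receptor dimers were incubated on the arrays for 1 h, antibodies against each partner (one per run) detected binding, and scanned fluorescence was regression-normalized. Binding z-scores take the random background probes as reference.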
The sequence ATCTCGAGGTAACAAGTTCAGTGAAAGAGAGGAC displayed a PBM binding z-score of 1.83.

AATACAGGGTCATCGTAGGCCAGAGAACGCACAG registered a PBM binding z-score of 3.8. The sequence GCAGACAAGTGAAACGCAGGTAACTCAGGGTGGC displayed a PBM binding z-score of -1. For TCATATAGGTAATACGGGTGAAAGTCGGCATCTA the value was 0.258; for GCGTATAGGTAATACAAGGTGAAAGTCCGATTGT, 0.95; for CAAACTAAGTCAAAGGTCAAAGTCGAGCCAACCA, 4.68.

For GCTATTAGTTGAAAGGCCAACCGAATGATTCTCG, the PBM binding z-score was 1.27. For GCATAGAGGTAATACAAGGTGAAAGTCCGATTGT the value was 1.08. Take ATATGTAGGTTTAGGGTCATTCAGGTTGGTTCGC: the PBM binding z-score amounted to 3.05. Turning to TCTCGGAGGACACGAAAGGTCAGAGTTCGACATC, the PBM binding z-score worked out at 5.05.

Consider TAGCCTAGGTCTTTGGGCCAGTATAGTACGCATC, for which the PBM binding z-score was -0.337.

As for CCTCGGAGGACAGAAGGCCAGAGCTGTCCGCTTT, the PBM binding z-score is 0.275. Then TTACCAAGGTGTAAGGTCGTTGATGCACGCCTTG, with 0.961; and ATCTCTAGATAACAAGTTCAGTGAAAGAGAGGAC, with 1.37. In turn, ATCGAAAGGTCGAGGTGAATATAGAGAAAGGGAA came in with a PBM binding z-score of 2.88. For CATACAGGGTTAGCTAGGCCAGAGTAGGGACGGC the value was 0.276. For CCTGCTATGTCATGGTCAGCTAATCTACAGTATG, the PBM binding z-score is 0.419. For AGAATGAGGTAATTAAGATCAGGGAATTGCGGTC, the PBM binding z-score was -0.177.
